Source: PubChem (National Center for Advancing Translational Sciences (NCATS))
The list is not random: actives were taken first. Their share in the collection is about 12%.
BAZ2B block – qHTS Assay for Inhibitors of BAZ2B; hit rate 4.4% among 360,000; AlphaScreen BAZ2B-H3K14Ac peptide displacement; Bromodomain adjacent to zinc finger domain protein 2B (Homo sapiens), Q9UIF8; AID 504333, 2011; Potency, µM (doses to about 114 µM), inactives show top-dose activity change, negative = inhibition, usual class: inhibitors; further: on the % scale 0 is the no-effect control and ±100 the full control effect; nearly all actives have a fitted effect of over 60% in size
Target sequence (Q9UIF8 whole entry, looked up, the tested form may be a part): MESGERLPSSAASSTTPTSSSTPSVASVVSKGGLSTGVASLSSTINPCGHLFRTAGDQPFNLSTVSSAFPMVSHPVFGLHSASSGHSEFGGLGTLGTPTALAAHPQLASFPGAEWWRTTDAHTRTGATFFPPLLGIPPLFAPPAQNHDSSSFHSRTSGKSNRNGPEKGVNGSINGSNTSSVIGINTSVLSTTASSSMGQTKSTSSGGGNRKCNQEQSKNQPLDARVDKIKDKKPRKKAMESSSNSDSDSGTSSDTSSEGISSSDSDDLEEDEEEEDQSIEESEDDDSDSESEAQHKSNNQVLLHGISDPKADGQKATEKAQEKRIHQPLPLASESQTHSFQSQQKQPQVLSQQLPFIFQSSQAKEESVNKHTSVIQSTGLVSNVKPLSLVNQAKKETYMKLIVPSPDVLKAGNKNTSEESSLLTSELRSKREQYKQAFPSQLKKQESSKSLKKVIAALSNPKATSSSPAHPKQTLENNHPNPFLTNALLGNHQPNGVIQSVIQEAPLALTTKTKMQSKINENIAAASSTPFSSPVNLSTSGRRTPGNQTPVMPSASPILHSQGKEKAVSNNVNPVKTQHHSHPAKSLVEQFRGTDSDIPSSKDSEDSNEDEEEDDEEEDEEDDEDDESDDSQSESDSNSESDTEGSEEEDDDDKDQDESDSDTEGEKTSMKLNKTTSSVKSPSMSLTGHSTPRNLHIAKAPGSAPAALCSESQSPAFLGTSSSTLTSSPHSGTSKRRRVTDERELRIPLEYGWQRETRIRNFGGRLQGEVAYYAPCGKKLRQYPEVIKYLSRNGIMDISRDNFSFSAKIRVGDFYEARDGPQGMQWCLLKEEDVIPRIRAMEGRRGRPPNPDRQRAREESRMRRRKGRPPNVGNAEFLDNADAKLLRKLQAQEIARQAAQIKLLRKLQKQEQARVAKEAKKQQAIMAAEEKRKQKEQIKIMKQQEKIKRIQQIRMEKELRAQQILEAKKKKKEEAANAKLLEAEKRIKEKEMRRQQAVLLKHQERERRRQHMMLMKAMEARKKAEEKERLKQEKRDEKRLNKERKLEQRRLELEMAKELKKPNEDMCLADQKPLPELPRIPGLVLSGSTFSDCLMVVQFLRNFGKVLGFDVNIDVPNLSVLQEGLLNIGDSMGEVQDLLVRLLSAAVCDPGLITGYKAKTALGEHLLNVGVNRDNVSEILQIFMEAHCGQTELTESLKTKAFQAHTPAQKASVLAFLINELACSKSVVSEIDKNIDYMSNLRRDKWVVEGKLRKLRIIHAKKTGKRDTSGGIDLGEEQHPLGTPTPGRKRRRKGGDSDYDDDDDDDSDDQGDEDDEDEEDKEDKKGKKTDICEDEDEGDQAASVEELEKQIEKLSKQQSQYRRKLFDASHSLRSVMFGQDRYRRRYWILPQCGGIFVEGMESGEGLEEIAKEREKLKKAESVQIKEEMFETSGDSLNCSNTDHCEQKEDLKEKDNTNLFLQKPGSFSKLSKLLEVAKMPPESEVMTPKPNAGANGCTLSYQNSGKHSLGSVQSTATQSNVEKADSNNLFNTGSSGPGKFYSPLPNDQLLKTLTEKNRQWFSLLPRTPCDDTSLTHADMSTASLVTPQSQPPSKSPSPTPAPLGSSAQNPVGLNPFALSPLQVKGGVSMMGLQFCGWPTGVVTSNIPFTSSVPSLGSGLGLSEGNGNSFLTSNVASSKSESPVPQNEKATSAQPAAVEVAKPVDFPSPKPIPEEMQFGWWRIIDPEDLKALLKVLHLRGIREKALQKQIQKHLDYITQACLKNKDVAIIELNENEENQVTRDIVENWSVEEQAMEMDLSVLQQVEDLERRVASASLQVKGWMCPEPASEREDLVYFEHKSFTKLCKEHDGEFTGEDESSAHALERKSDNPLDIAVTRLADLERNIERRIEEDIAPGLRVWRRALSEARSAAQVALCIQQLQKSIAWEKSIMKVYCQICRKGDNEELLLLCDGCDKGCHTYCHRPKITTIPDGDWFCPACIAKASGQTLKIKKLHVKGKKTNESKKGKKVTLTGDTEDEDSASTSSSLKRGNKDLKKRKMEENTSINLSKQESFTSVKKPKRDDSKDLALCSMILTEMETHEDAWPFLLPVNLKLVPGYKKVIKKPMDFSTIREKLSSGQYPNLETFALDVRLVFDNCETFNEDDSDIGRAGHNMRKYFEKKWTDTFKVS
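Protein-peptide AlphaScreen: BAZ2B 50 nM, b-H3K14Ac 50 nM, 1x PBS pH 7.4 + 0.01% Tween-20. Preincubation 30 min RT; cpd 30 min RT (top 110 uM); beads 20 min RT, light-protected.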
JMJD2A Tudor inh – qHTS Assay for Inhibitors of JMJD2A-Tudor Domain; Lysine-specific demethylase 4A (Homo sapiens), O75164; AlphaScreen JMJD2A-Tudor / H3K4me3 peptide binding; Potency, µM (series often up to 114 µM), for inactives: at the highest dose activity change, negative = inhibition, hits mostly inhibitors; hit rate 4.4% among 390,000; AID 504339, 2011; further: on the % scale 0 is the no-effect control and ±100 the full control effect; nearly all actives have a fitted effect of over 50% in size
Sfp PPTase inh – qHTS Assay for Inhibitors of Bacillus subtilis Sfp phosphopantetheinyl transferase (PPTase). 4'-phosphopantetheinyl transferase ffp (Bacillus subtilis), Q9F4F7. Biochemical Sfp PPTase activity, qHTS. Potency, µM, inactives show largest response in the series, negative = inhibition, actives largely listed as inhibitors. hit rate 3.5% among 310,000;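 further: the enzyme is Sfp with the accession as filed and its product quenches rhodamine fluorescence; 0% = enzyme reaction without inhibitor and -100% = no enzyme wells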
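Compounds were incubated with enzyme (final 15 nM) for 15 min at room temperature before substrate addition started the reaction. Fluorescence at 525 nm excitation, 598 nm emission was recorded immediately and after 30 minutes.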
HP1b chromo inh – HTS for Inhibitors of HP1-beta Chromodomain Interactions with Methylated Histone Tails. Chromobox protein homolog 1 (Homo sapiens), P83916. AlphaScreen HP1-beta / biotin-H3K9me3 peptide binding. Potency, µM (top dose mostly 114 µM), inactives show at the top dose activity change, negative = inhibition, usual class: inhibitors. hit rate 0.56% among 390,000; further: nearly all actives have a fitted effect of over 70% in size
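Compound inhibition of the preformed complex between 50 nM HP1-beta and 50 nM biotinylated H3K9me3 peptide was read by AlphaScreen. Buffer was PBS pH 7.4 with 0.01% Tween-20. Incubations ran 30 min at room temperature, with 10 ug/mL donor/acceptor beads.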
L3MBTL1 inh – qHTS Assay for the Inhibitors of L3MBTL1. hit rate 0.66% among 230,000. AlphaScreen L3MBTL1–H3K9me1 peptide binding. Lethal(3)malignant brain tumor-like protein 1 (Homo sapiens), Q9Y468. AID 485360, 2010. Potency, µM (top dose mostly 57.1 µM), inactives show at the top dose activity, negative = inhibition, most hits filed as inhibitors; further: on the % scale 0 is the no-effect control and ±100 the full control effect; nearly all actives have a fitted effect of over 60% in size
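AlphaScreen proximity signal between nickel-chelate acceptor and streptavidin donor beads (final 10 ug/mL) reports binding of 50 nM L3MBTL1 to 75 nM biotin-H3 K9me1 peptide; complex incubated with compounds 30 min at room temperature; cefsulodin titration as control.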
G9a block – qHTS Assay for Inhibitors of Histone Lysine Methyltransferase G9a. hit rate 8.8% among 350,000. Potency, µM (doses to about 102 µM), without a hit: at the top dose activity, negative = inhibition, usual class: inhibitors. Histone-lysine N-methyltransferase EHMT2 (Homo sapiens), Q96KQ7. G9a H3K9 monomethylation, AlphaScreen, 2 h; further: on the % scale 0 is the no-effect control and ±100 the full control effect; nearly all actives have a fitted effect of over 75% in size
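Chemiluminescent proximity detection of H3K9 monomethylation, read after 10 min bead incubation in the dark. Reaction: 20 nM G9a, 500 nM biotin-H3K9 peptide, 20 uM SAM cofactor, 2 h, room temperature, following 15 min enzyme-compound preincubation.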
* hit, by the source's call; u = inconclusive; x = no result shown; ! = not active in a repeat; [ ] = dose if it differs, or a comment. The call rests on the fitted dose curve; in most records, active means well fitted curve in the direction sought with a large enough effect; inconclusive means small, poorly fitted or top-dose-only effect, or another doubt; inactive means no such curve, though single readings can be large; an effect the other way counts as inactive or inconclusive. Potency means the concentration at half of the fitted maximal effect.

SMILES	BAZ2B block	JMJD2A Tudor inh	Sfp PPTase inh	HP1b chromo inh	L3MBTL1 inh	G9a block
COC(=O)/C(=N/Nc1cccc(C)c1)N1CCCc2ccccc21	u	-3%	-7%	28%	-22%	u
CC(C)(C)C(=O)CSc1nc2ccsc2c(=O)n1Cc1ccccc1Cl	-19%	-34%	x	9%	x	0%[59 µM]
N#CC(C#N)=c1ccc2c(c1)N1C3=C(CCCC3)CC3CCCCC31N=2 (configuration not stated)	1.8µM*	45µM*	23%	u	u	2.2µM*
C=CCOc1cccc(C2/C(=C(/O)c3ccc(Cl)cc3)C(=O)C(=O)N2CCN2CCOCC2)c1 (configuration not stated)	-7%	-24%[57.1 µM]	18%	u	-6%	18µM*
COc1ccc2[nH]c(=O)c(CNc3cc(C)ccc3C)cc2c1	50µM*	u	50µM*	-32%	7%	u
CNCCCOc1ccc2c(c1)CCC2	50µM*	22µM*	-6%	-37%	8%	50µM*
CCOC(=O)N1CCN(S(=O)(=O)c2ccc(C(=O)Nc3sc4c(c3C(N)=O)CC(C)(C)NC4(C)C)cc2)CC1	-23%	-21%	-6%	23%	x	50µM*
CCC(=O)N1N=C(c2ccc(NS(=O)(=O)c3ccc(C)cc3)cc2)CC1c1ccco1 (configuration not stated)	x	-29%	x	23%	u	x
Fc1ccc(/C=N/N2CCN(Cc3ccccc3)CC2)cc1	45µM*	u	8%	u	-7%	79µM*
O=C(COc1ccc(F)cc1)OCc1cc(=O)n2nc(C3CC3)sc2n1	-11%	-7%	x	27%	x	5%[59 µM]
CC(C)CCC(C(=O)NC(C)c1ccccc1)C(=O)NC(C)c1ccccc1 (configuration not stated)	u	22µM*	15%	-19%	x	-9%
COc1ccccc1/C=N/NC(=O)c1c(-c2ccccc2)noc1C	28%	-16%	20%	27%	x	10%[12.7 µM]
Cc1cc(C)c(S(=O)(=O)NCC23C=CC(O2)C2C(=O)N(c4ccccc4)C(=O)C23)c(C)c1 (configuration not stated)	u	50µM*	28µM*	u	1%	-15%[0.501 µM]
O=S(=O)(c1ccc2c(c1)OCCO2)N1CCN(S(=O)(=O)c2ccc(F)c(F)c2F)CC1	x	-10%	x	x	x	x
Cc1ccc(-n2c(C)cc(C(=O)OCC(=O)N3CCOCC3)c2C)cc1	x	-21%	x	u	-4%	x
CCN1CCN(Cc2c(C(=O)N/N=C(\C)c3ccc(Cl)cc3)nnn2-c2nonc2N)CC1	u	-27%	-1%	36%	x	28µM*
CCc1cccc(CC)c1NC(=O)c1c(C)oc2ccc(O)c(CN3CCN(C)CC3)c12	-3%	-21%	x	5%	x	4%[59 µM]
COc1ccc(C(=O)NNC(=S)NC(=O)c2ccc(Cl)cc2)cc1	x	-14%	x	10%	x	x
Cc1cc(N2CCOCC2)ccc1/C=C1\SC(=O)N(C(C)C)C1=O	-10%	-12%	-17%	18%	8%	36%[12.7 µM]
COc1ccc(C(=O)Nc2ccc3nc(N4CCOCC4)sc3c2)cc1OC	4%	0%	x	31%	-3%	-7%[12.7 µM]
CCOc1ccc(NC(=O)N2CCC(n3c(=O)[nH]c4ccccc43)CC2)cc1	-1%	-15%	14%	39%	x	-6%
COc1cccc2cc(-c3n[nH]c(=S)n3C)oc12	-28%	7.9µM*	4%	-12%	x	7.1µM*
C/C=C/c1ccc(OCC(O)CN(C)Cc2ccc(SC)cc2)c(OC)c1 (configuration not stated)	50µM*	4µM*	-21%	u	x	71µM*
Cc1cc(OCC(=O)NNC(=S)NC(=O)c2cccs2)ccc1Cl	-1%	-16%	14%	12%	x	32µM*
COc1ccc(CN2CCN(Cc3ccc(C(F)(F)F)cc3)CC2)cc1	25µM*	7.9µM*	-30%	u	-4%	7.1µM*
SMILES	BAZ2B block	JMJD2A Tudor inh	Sfp PPTase inh	HP1b chromo inh	L3MBTL1 inh	G9a block
CN(C)S(=O)(=O)c1cccc(NC(=O)c2ccncc2)c1	3%	-19%	8%	2%	4%	0%[59 µM]
O=c1cnc(-c2ccc(Cl)cc2)cn1O	u	89µM*	-4%	1%	-12%	2%
CC(=O)c1cccc(NC(=S)NC(=O)Cc2ccc(Cl)cc2)c1	5%	-17%	-3%	28%	-2%	-7%
Cn1nnnc1SCC1=C(C(=O)O)N2C(=O)C(NC(=O)C3CC3c3ccccc3)C2SC1 (configuration not stated)	71µM*	u	u	16%	x	u
COc1ccc(N2CCN(C(=O)c3ccc(N(C)S(=O)(=O)c4ccc(C)cc4)cc3)CC2)cc1	u	u	1%	u	-9%	-4%[0.501 µM]
O=C(CN1CCN(c2ccccn2)CC1)Nc1cccc(Br)c1	-19%	-22%	-9%	53%	x	45µM*
CCN1C(=O)/C(=C/c2ccc(N3CCCC3)cc2)NC1=S	25µM*	u	1%	u	u	3.2µM*
CN1C2C=C3C(C#N)=C(N)C(C#N)(C#N)[C@@H](c4cccs4)C3C1CC2 (some centres not stated)	-1%	-23%	-3%	48%	x	-24%[12.7 µM]
COc1ccc2oc(=O)c(C(=O)Nc3ccc(C(=O)O)cc3)cc2c1	-1%	-8%	x	35%	x	-29%[59 µM]
CCOC(=O)c1cccc(NS(=O)(=O)c2cc(-c3cnc(C4CC4)o3)ccc2C)c1	-26%	-26%	x	15%	x	-7%[12.7 µM]
COC(=O)c1cnc2ccccc2n1	13%	-12%	4%	27%	6%	-6%[59 µM]
N#C/C(=C\C1=C(N2CCOCC2)C(=C\c2ccc(Cl)cc2)/CC1)C(=O)Nc1ccccc1F	25µM*	-31%	-18%	u	-4%	10µM*
O=C(c1ccc(N2CCCCC2)c([N+](=O)[O-])c1)N1CCOCC1	7%	-18%	12%	8%	-2%	6%[59 µM]
COc1ccc(-c2c(C3C4C=CCC(C)C4C(=O)N3Cc3ccccc3)ccc3ccccc23)cc1OC (configuration not stated)	x	u	-5%	-3%	x	x
CS(=O)(=O)N(CC(=O)NC1CCCCC1)Cc1ccc(F)cc1	-18%	8%[11.4 µM]	16%	52%	3%[11.4 µM]	-3%
CC1(C)Cc2ccccc2/C(=C/C(=O)N2CCCCCC2)N1	56µM*	u	-28%	0%	x	35µM*
O=C(O)C1Cc2ccccc2CN1C(=O)COc1ccc(Cl)cc1 (configuration not stated)	-19%	-1%	21%	18%	u	45µM*
CCc1nc(Nc2ccccc2)c2nnn(Cc3ccccc3)c2n1	5%	15%	35µM*	71%	x	54%
CN1C(=O)Cc2cc(S(=O)(=O)NCc3ccc(Cl)cc3)ccc21	1%	3%	x	33%	x	u
